# A selection: hits, their analogues and other compounds. The true share with any hit is near 2.5%.
# ULK1 primary: blocks human autophagy kinase ULK1 | O75385 | AlphaScreen Atg13 phosphorylation by ULK1, luminescence | inhibition, % at 5.96 µM | 30,000 compounds, 1.9% hits | AID 1259251; in the data active means inhibition above about 43%;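 further: 0% = median of compound wells and 100% = no enzyme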
# Target sequence (O75385 whole entry, looked up): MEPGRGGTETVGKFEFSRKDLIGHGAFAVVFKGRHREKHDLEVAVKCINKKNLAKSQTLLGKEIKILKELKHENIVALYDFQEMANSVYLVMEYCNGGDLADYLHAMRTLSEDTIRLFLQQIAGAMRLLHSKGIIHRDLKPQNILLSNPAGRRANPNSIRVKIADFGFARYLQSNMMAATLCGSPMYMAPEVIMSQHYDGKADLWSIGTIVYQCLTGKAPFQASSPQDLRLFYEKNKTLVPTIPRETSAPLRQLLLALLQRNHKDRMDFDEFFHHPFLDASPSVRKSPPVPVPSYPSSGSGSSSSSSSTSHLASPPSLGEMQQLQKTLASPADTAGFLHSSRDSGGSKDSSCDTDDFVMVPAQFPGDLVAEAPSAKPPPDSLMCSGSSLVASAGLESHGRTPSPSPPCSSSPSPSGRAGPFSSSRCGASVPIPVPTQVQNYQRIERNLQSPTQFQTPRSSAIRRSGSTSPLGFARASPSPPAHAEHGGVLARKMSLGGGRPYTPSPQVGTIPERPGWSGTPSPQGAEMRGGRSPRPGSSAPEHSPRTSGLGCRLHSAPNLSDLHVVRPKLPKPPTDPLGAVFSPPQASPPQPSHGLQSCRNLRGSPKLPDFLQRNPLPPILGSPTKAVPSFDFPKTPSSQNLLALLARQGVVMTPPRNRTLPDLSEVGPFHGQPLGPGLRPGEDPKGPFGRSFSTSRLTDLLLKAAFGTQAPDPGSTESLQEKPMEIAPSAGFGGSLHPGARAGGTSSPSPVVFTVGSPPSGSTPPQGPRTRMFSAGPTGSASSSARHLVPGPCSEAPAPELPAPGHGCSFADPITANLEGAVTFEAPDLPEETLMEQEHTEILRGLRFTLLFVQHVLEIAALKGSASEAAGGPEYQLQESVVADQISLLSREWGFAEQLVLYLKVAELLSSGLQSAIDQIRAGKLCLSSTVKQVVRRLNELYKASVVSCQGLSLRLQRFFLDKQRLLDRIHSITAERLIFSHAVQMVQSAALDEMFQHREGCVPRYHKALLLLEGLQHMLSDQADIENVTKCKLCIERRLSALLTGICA
# ASK1 primary: inhibitors of human ASK1 kinase. Q99683. AlphaScreen MKK6 phosphorylation by ASK1, luminescence. inhibition, % at 7.44 µM. 22,000 compounds, 0.99% hits. AID 1159602; in the data active means inhibition above about 35%;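 further: 0% = median of compound wells and 100% = no enzyme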
# * hit, by the source's call; / = not tested or not shown.
SMILES,ULK1 primary,ASK1 primary
COc1ccc(-c2ncc(C)c(Nc3ccc(N4CCOCC4)cc3)n2)cn1,2.1,-0.4
Cn1nccc1Nc1cccc(C(=O)Nc2ccc(N3CCOCC3)cc2)n1,44.6*,-28.2
CC(=O)c1cccc(-c2nc(Nc3ccc(N4CCOCC4)cc3)c3ncn(C4CCCCC4)c3n2)c1,20.7,-0.3
O=C(NCCN1CCOCC1)c1cccc(-n2ncc3cc(Nc4ccccc4)c(N4CCOCC4)cc32)c1,65.3*,-28.6
Cc1cc(Nc2ncc(Cl)c(Nc3ccccc3C(N)=O)n2)ccc1N1CCOCC1,70.3*,-92.4
O=C(Nc1ccc2c(c1)OCO2)c1cccc(Nc2ccc(-n3ccnc3)cc2)c1,3.4,-5.2
NC(=O)c1ccccc1Nc1cc(Oc2ccc(N3CCNCC3)cc2)ncc1C(F)(F)F,60.0*,-0.6
CNC(=O)c1ccccc1Nc1cc(NC(=O)Cc2c(Cl)cccc2Cl)ncc1C(F)(F)F,-8.6,14.6
NC(=O)c1ccccc1Nc1nc(Nc2ccc(N3CCOCC3)c(Cl)c2)ncc1Cl,80.4*,-88.2
Nc1c(N=Nc2ccc(-c3ccc(N=Nc4cc(S(=O)(=O)O)c5ccccc5c4N)cc3)cc2)cc(S(=O)(=O)O)c2ccccc12,55.8*,/
NC(=O)c1ccc(-c2nc(Nc3ccc(N4CCOCC4)cc3)c3ncn(C4CCCCC4)c3n2)cc1,44.2*,-0.2
COc1ccc(CCNc2nc(Nc3cccc(N(C)C)c3)nc3nc[nH]c23)cc1,10.9,31.9
CNC(=O)c1ccccc1Nc1cc(Nc2ccc(N3CCOCC3)cc2OC)ncc1C,18.4,-2.9
c1cn(-c2ccc(Nc3cc(Nc4ccc(N5CCOCC5)cc4)ncn3)cc2)cn1,-7.3,2.7
CC(=O)NNc1nc(-c2cc3ccccc3oc2=O)cs1,6.9,/
CNC(=O)c1ccccc1Nc1cc(Nc2ccc3[nH]cc(C(=O)C(=O)N(C)C)c3c2)ncc1C(F)(F)F,75.1*,-14.2
c1cc(-n2cnc3c(Nc4ccc5c(c4)OCO5)nc(NCc4ccc5c(c4)OCO5)nc32)cs1,0.3,17.0
c1ccc(OCCNc2cc(NCc3cccnc3)ncn2)cc1,-3.0,-7.3
Cc1cnc(-c2ccc(N3CCOCC3)nc2)nc1NCc1cccnc1,10.6,0.4
c1cnc(Nc2cc(NCCN3CCOCC3)ncn2)cn1,-18.9,-12.8
COc1ccc(CC(=O)Nc2cc(Nc3ccccc3-c3ncccn3)c(C(F)(F)F)cn2)cc1,5.0,11.0
O=C(Nc1ccccc1)Nc1cnn(-c2ccc3c(c2)C(Nc2ccc(N4CCOCC4)cc2)CCC3)c1 (stereo not given),44.5*,6.4
CN1CCN(C(=O)c2ccc(-c3nc(C(=O)Nc4ccc(Oc5ccccc5)cc4)cs3)cc2)CC1,-34.0,0.1
COc1cc2nc(-c3csc4ccccc34)nc(Nc3ccc(N4CCOCC4)cc3)c2cc1OC,-28.2,28.9
COc1cc(N2CCOCC2)ccc1Nc1cc(Nc2ccccc2C(=O)N(C)C)c(C(F)(F)F)cn1,74.2*,6.6
SMILES,ULK1 primary,ASK1 primary
Cn1nccc1Nc1ncc(C(=O)Nc2ccc(N3CCOCC3)cc2)s1,-8.9,-9.3
c1ccc(Nc2cc(Nc3ccncc3)ncn2)cc1,61.0*,19.7
O=C(Nc1ccc(N2CCOCC2)cc1)C1CCN(c2ccc(Nc3ccc4ncccc4c3)nn2)CC1,49.5*,-18.5
CN(C)c1cccc(Nc2nc(C(=O)NC3CCN(Cc4ccccc4)CC3)cs2)c1,18.1,12.8
CC(C)NC(=O)c1cccc(NC(=O)Nc2ccc(-c3cn[nH]c3)cc2)c1,7.7,-0.3
c1cc(N2CCOCC2)ccc1Nc1nc(NCCN2CCOCC2)nc2c1ncn2C1CCCCC1,54.7*,-34.8
Cn1c(=O)cc(NCCCN2CCOCC2)n(Cc2ccc(F)cc2F)c1=O,1.9,/
CC(=O)Nc1ccc(Nc2nc(Nc3ccc(N4CCOCC4)cc3)nc3c2ncn3C(C)C)cc1,16.4,23.2
FC(F)(F)c1ccc(Cn2cnc3c(Nc4ccc(N5CCOCC5)cc4)nc(Nc4ccc(N5CCOCC5)cc4)nc32)cc1,0.5,21.6
c1cc(Nc2ccc(N3CCOCC3)cc2)cc(Nc2ccc(N3CCOCC3)cc2)n1,6.4,29.1
CN(C)c1cccc(Nc2ccc(-n3cc(CC(=O)Nc4ccccc4)c4ccccc43)nn2)c1,14.9,21.7
CNC(=O)c1cc(F)ccc1Nc1cc(Nc2ccc(N3CCOCC3)cc2OC)ncc1C(F)(F)F,84.2*,17.0
COc1cc(N2CCOCC2)ccc1Nc1cc(Nc2ccccc2S(=O)(=O)NC(C)C)c(C(F)(F)F)cn1,28.8,9.8
O=C(Nc1ccc(N2CCOCC2)cc1)c1ccnc(Nc2ccncc2)c1,48.7*,-22.4
CNC(=O)c1cccnc1Nc1cc(NC(=O)Cc2ccc(OC)cc2)ncc1C(F)(F)F,43.1*,0.0
c1ccc(CN2CCC(Nc3nc(Nc4nccc5ccccc45)nc4c3ncn4C3CCCCC3)CC2)cc1,7.5,-0.2
NC(=O)c1ccccc1Nc1cc(NC(=O)Cc2ccc3ccccc3c2)ncc1C(F)(F)F,25.4,3.2
COc1cc2c(cnn2-c2cccc(C(=O)NCCN3CCOCC3)c2)cc1Nc1ccccc1,-18.1,-2.8
c1cc(Nc2nccc(Nc3ccc(N4CCOCC4)cc3)n2)ncn1,78.5*,13.4
CCCCCCCCCCCCOS(=O)(=O)O,19.3,/
COc1ccc(CC(=O)Nc2ccc(-c3cn[nH]c3)cc2N2CCC(N(C)C)CC2)cc1,9.7,-0.4
O=C(NCCN1CCOCC1)C1CCN(c2ccc(Nc3cnccn3)nn2)CC1,-0.8,-7.5
CC(=O)Nc1ccc(NC(=O)c2cccc(N3CCOCC3)c2)cc1,6.3,-23.6
O=C1NC(=O)/C(=C\c2cc(Br)cc(Cl)c2O)S1,44.4*,/
CCC(=N)c1ccc(OC)c2cccc(NC)c12,64.4*,/
SMILES,ULK1 primary,ASK1 primary
c1cc(Nc2nccc(Nc3ccc(N4CCOCC4)cc3)n2)ccn1,27.9,9.9
CNC(=O)c1ccccc1Nc1cc(Nc2ncccc2C)ncc1C(F)(F)F,62.4*,-3.3
COc1ccc2c(c1)CC(c1cnc3ccc(-c4cn[nH]c4)cc3n1)CO2 (stereo not given),-6.5,10.5
Cc1cnc(Nc2ccc(N3CCOCC3)cc2)nc1Nc1ccccc1C(N)=O,95.3*,-59.4
O=C(Nc1ccc(N2CCOCC2)cc1)C1CCN(c2ccc(Nc3ccc(N4CCOCC4)cc3)nn2)CC1,-15.9,-15.5
O=C1CCCN1CCCNc1nc(Nc2ccc(Oc3ccccc3)cc2)c2[nH]cnc2n1,-22.0,29.5
CNC(=O)c1ccccc1Nc1cc(NC(=O)Cc2ccc(OC)cc2)ncc1C#N,17.6,-7.9
O=C(NCc1cccc(C(F)(F)F)c1)c1cncc(Nc2ncccn2)c1,-14.2,-26.1
O=C(NCc1nnnn1-c1ccc(Cl)cc1)c1ccc2ccccc2c1,-12.9,/
CCCCC(CC)CCC(CC(C)C)OS(=O)(=O)O (stereo not given),94.6*,/
COc1ccc(CN2CCN(CC3CC4C=CC3C4)CC2)cc1 (stereo not given),0.9,/
O=C(c1ccc(Nc2nccc(-c3ccc4nc(C5CC5)[nH]c(=O)c4c3)n2)cc1)N1CCCC1,84.1*,-70.6
O=C(Nc1ccc(N2CCOCC2)cc1)c1ccnc(NCc2ccc3c(c2)OCO3)c1,44.6*,-18.9
CNC(=O)c1ccccc1Nc1cc(NC(=O)Cc2ccccc2)ncc1C(F)(F)F,57.6*,-8.7
COc1cc(N2CCOCC2)ccc1Nc1cc(Nc2ccccn2)c(C(F)(F)F)cn1,38.8,24.6
O=C(CN1C(=O)NC2(CCN(Cc3ccccc3)CC2)C1=O)NCCc1ccccc1,2.9,/
O=C1CCCN1CCn1cnc2c(NCCN3CCOCC3)nc(Nc3ccccc3)nc21,14.8,-4.8

# Source: PubChem
